Experimental data: PubChem BioAssay (NCI)
The panel holds about 79,000 compounds, 15% with a hit somewhere; the sample as a whole holds those more often. Unmarked numbers belong to inactive results. The source made the active and inactive calls. No stated cut-off is given here; in the data, active means growth inhibition above about 70%; inactive means the rest.

What was measured:
[1] = NCI Yeast Anticancer Drug Screen. Data for the rad50 strain (AID 155);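 further: 0% = growth of vehicle-only cultures of the same strain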; settings: S. cerevisiae rad50 strain growth inhibition, active compounds read high
Summary of the method: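 Cells are treated with compound, grown, and their growth is then scored against vehicle-only cultures of the same repair-deficient yeast strain.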

[2] = NCI Yeast Anticancer Drug Screen. Data for the mec2-1 strain (AID 157); settings: S. cerevisiae mec2-1 strain, active compounds read high
Summary of the method: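 Compounds were applied to mec2-1 yeast cells. Their growth was then compared with that of vehicle-treated cultures to give growth inhibition.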

[3] = NCI Yeast Anticancer Drug Screen. Data for the sgs1 mgt1 strain (AID 161);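 further: 0% = growth of cultures given vehicle only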; settings: S. cerevisiae sgs1 mgt1 strain, active compounds read high
Summary of the method: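 Yeast cells carrying a defined DNA-repair defect were exposed to test compounds. Growth inhibition was measured relative to vehicle-treated controls.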

[4] = NCI Yeast Anticancer Drug Screen. Data for the cln2 rad14 strain (AID 165);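 further: 0% = growth equal to vehicle treated cultures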; settings: S. cerevisiae cln2 rad14 strain, active compounds read high
Summary of the method: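 Strain: cln2 rad14 yeast, altered in cell cycle control and DNA damage repair. Read-out: growth inhibition vs vehicle.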

[5] = NCI Yeast Anticancer Drug Screen. Data for the bub3 strain (AID 167); settings: S. cerevisiae bub3 mutant strain, active compounds read high
Summary of the method: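 Part of a panel of yeast mutants defective in DNA damage repair or cell cycle regulation. Each strain is grown with compound, and inhibition is calculated relative to solvent-treated cultures.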

[6] = NCI Yeast Anticancer Drug Screen. Data for the mlh1 rad18 strain (AID 175); settings: S. cerevisiae mlh1 rad18 strain growth inhibition, active compounds read high
Summary of the method: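 A repair-deficient yeast strain is exposed to test compound, and growth is scored relative to vehicle-treated controls.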

[7] = at 5.0 µM (retest, dose inferred, filed as 0.5)
[8] = at 50.0 µM (retest, dose inferred, filed as 5.0)

SMILES | growth inhibition [1, 7] | growth inhibition [1, 8] | growth inhibition ([1]; at 50.0 µM) | growth inhibition [2, 7] | growth inhibition [2, 8] | growth inhibition ([2]; at 50.0 µM) | growth inhibition [3, 7] | growth inhibition [3, 8] | growth inhibition ([3]; at 50.0 µM) | growth inhibition [4, 7] | growth inhibition [4, 8] | growth inhibition ([4]; at 50.0 µM) | growth inhibition [5, 7] | growth inhibition [5, 8] | growth inhibition ([5]; at 50.0 µM) | growth inhibition [6, 7] | growth inhibition [6, 8] | growth inhibition ([6]; at 50.0 µM)
COc1cc2c(cc1O)-c1c(cnn1-c1ccccc1)CCC2 | -7% | 85% (active) | 95.5% (active) | -5% | 93% (active) | 96% (active) | 2% | 88% (active) | 97.4% (active) | -17% | 88% (active) | 55% | -7% | 86% (active) | 93.3% (active) | -8% | 92% (active) | 97.6% (active)
COC(=O)c1ccccc1CC1Cc2cccc(C)c2C1=O (stereo not drawn) | -2% | 28% | 65.2% | -3% | 47% | 51% | 14% | 64% | 67.6% | -2% | 11% | 24.4% | 5% | 80% (active) | 79.7% (active) | 1% | 40% | 76% (active)
CN(C)CC1CCCCCC(Br)C1=O (stereo not drawn) | 18% | 78% (active) | 63.9% | 14% | 80% (active) | 70.2% (active) | 11% | 92% (active) | 84% (active) | 12% | 69% | 91.5% (active) | -7% | 21% | 7.05% | 55% | 96% (active) | 91% (active)
CCCCCCCCCCCCCCCCCC(=O)OCCN1C(=O)c2ccccc2C1=O | -1% | 4% | -5.4% | 10% | -10% | 9.15% | 5% | 12% | 17.7% | -1% | -6% | 71.7% (active) | -4% | -8% | 44% | -2% | -11% | 43.3%
CC/C(=N\NC(=S)SC)c1ccccn1 | 24% | 96% (active) | -13.7% | 16% | 96% (active) | -5.4% | 24% | 96% (active) | 88.9% (active) | 24% | 97% (active) | 88.7% (active) | 18% | 96% (active) | 86.2% (active) | 25% | 96% (active) | 87% (active)
c1ccc(B2OC(c3ccccc3)C(c3ccccc3)O2)cc1 (stereo not drawn) | -19% | -12% | 3.35% | -18% | -21% | -0.45% | -7% | -9% | 10.8% | 24% | 7% | 5.85% | -4% | -3% | 11.2% | -13% | 9% | 8.85%
c1ccc(CCC2=Nc3ccccc3CO2)cc1 | -160% | -155% | 7.75% | -48% | -56% | -6.5% | -64% | -63% | 12.2% | -67% | -87% | 13.3% | -68% | -69% | -18.7% | -126% | -124% | -8.4%
COc1cc(C(=O)C2OC2c2ccc(Cl)cc2)c([N+](=O)[O-])cc1OC (stereo not drawn) | 25% | 51% | 54% | 22% | 47% | 26.4% | 24% | 61% | 54% | 36% | 57% | 58.5% | 15% | 51% | 36.8% | 36% | 85% (active) | 64.2%
Oc1ccc(N=Nc2cc(Cl)ccc2Cl)cc1 | 92% (active) | 95% (active) | 98.5% (active) | 94% (active) | 96% (active) | 98.2% (active) | 95% (active) | 95% (active) | 98.5% (active) | 94% (active) | 94% (active) | 82.5% (active) | 93% (active) | 95% (active) | 98% (active) | – | – | –
CCC[CH2][Sn]([CH2]CCC)([O]C(=O)c1cc(OC)c(OC)cc1OC)[O][Sn]([CH2]CCC)([CH2]CCC)[O]C(=O)c1cc(OC)c(OC)cc1OC | 94% (active) | 97% (active) | 88.5% (active) | 96% (active) | 98% (active) | 91% (active) | 96% (active) | 99% (active) | 91.5% (active) | 92% (active) | 98% (active) | 90.2% (active) | 97% (active) | 98% (active) | 90.5% (active) | 96% (active) | 97% (active) | 89% (active)
CO/N=C/c1cc(NC(=S)c2ccoc2C)ccc1Cl | 4% | 0% | 93.2% (active) | -16% | -17% | 94.2% (active) | 20% | 6% | 93.7% (active) | -26% | 10% | 92.2% (active) | 9% | 34% | 92.2% (active) | -23% | -14% | 91.2% (active)
CCOC(=O)c1cc(Cc2ccccc2)c(=O)n(C)c1-c1ccccc1 | 4% | 75% (active) | 72% (active) | -3% | 83% (active) | 3.1% | 0% | 85% (active) | 93% (active) | 7% | 46% | -5.4% | 5% | 84% (active) | 85.3% (active) | – | – | –
C/C(=N\NC(=S)Nc1ccc(C(=O)O)cc1C)c1ccc2ccccc2n1 | 1% | 55% | 86.2% (active) | 20% | 62% | 97.8% (active) | -3% | 42% | 81.6% (active) | 11% | 30% | 33% | 0% | 45% | 34% | -1% | 49% | 91.7% (active)
O=c1c2cccc3cccc(c4oc5c6cccc7cccc(c(=O)c5c14)c76)c32 | 16% | 92% (active) | 95.5% (active) | 13% | 97% (active) | 88.5% (active) | 15% | 97% (active) | 97.2% (active) | 13% | 88% (active) | 93.9% (active) | 37% | 94% (active) | 96.3% (active) | – | – | –
O=C1c2ccccc2-c2cc(S)c([N+](=O)[O-])cc21 | -10% | 12% | 9.15% | -9% | 10% | 18.5% | -1% | 12% | 36.8% | 1% | 2% | 21% | 4% | 14% | 9.45% | -6% | 4% | 18.5%
Cc1ccc(C2=CC(=O)/C(=C\C(=O)c3ccc(Cl)cc3)O2)cc1 | 31% | 31% | 74.9% (active) | 28% | 28% | 55.5% | 17% | 17% | 71.2% (active) | 38% | 38% | 57% | 22% | 22% | 49.5% | – | – | –
CCC1CCCN1CCOC(=O)C(c1ccccc1)C1C=CCC1 (stereo not drawn) | 31% | 51% | 52.9% | 23% | 58% | 33.9% | 40% | 74% (active) | 72% (active) | 32% | 62% | 62.4% | 40% | 60% | 48.6% | 60% | 79% (active) | 63%
C#CCn1cnc2c(N)ncnc21 | -1% | -11% | 6.75% | 3% | -8% | 15.8% | 5% | -13% | 28.4% | 3% | -6% | 84.2% (active) | -4% | -16% | -6.65% | 2% | -14% | 7.3%
CCCCCCCCCCCCCCNCCN | 23% | 29% | 88.1% (active) | 46% | 33% | 91% (active) | 53% | 97% (active) | 92.5% (active) | 27% | 97% (active) | 88.7% (active) | 84% (active) | 96% (active) | 89.5% (active) | 25% | 29% | 88.5% (active)
CCOC(=O)C(F)C(Br)C(=O)OCC (stereo not drawn) | 22% | 98% (active) | 90.5% (active) | 28% | 99% (active) | 91.8% (active) | 100% (active) | 100% (active) | 91.5% (active) | 98% (active) | 98% (active) | 89.8% (active) | 99% (active) | 100% (active) | 90.7% (active) | 49% | 98% (active) | 90% (active)
